# From paper PMC4336329 (PLoS ONE, 2015)
# About 14,000 (4.5%) of roughly 310,000 compounds showed an effect of 50% or more. Effects have a minus sign here. The full list was thinned out, with strong results kept by preference.
# Target: human ether-à-go-go-related gene (hERG) potassium channel (human, UniProt Q12809)
# Test: primary screen, population patch clamp on CHO cells stably expressing hERG; higher = less effect of the substance
# 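Note: peak tail current of the secondary pulse compared with the same well before compound.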
# Chain of human ether-à-go-go-related gene (hERG) potassium channel (Q12809 whole entry, looked up): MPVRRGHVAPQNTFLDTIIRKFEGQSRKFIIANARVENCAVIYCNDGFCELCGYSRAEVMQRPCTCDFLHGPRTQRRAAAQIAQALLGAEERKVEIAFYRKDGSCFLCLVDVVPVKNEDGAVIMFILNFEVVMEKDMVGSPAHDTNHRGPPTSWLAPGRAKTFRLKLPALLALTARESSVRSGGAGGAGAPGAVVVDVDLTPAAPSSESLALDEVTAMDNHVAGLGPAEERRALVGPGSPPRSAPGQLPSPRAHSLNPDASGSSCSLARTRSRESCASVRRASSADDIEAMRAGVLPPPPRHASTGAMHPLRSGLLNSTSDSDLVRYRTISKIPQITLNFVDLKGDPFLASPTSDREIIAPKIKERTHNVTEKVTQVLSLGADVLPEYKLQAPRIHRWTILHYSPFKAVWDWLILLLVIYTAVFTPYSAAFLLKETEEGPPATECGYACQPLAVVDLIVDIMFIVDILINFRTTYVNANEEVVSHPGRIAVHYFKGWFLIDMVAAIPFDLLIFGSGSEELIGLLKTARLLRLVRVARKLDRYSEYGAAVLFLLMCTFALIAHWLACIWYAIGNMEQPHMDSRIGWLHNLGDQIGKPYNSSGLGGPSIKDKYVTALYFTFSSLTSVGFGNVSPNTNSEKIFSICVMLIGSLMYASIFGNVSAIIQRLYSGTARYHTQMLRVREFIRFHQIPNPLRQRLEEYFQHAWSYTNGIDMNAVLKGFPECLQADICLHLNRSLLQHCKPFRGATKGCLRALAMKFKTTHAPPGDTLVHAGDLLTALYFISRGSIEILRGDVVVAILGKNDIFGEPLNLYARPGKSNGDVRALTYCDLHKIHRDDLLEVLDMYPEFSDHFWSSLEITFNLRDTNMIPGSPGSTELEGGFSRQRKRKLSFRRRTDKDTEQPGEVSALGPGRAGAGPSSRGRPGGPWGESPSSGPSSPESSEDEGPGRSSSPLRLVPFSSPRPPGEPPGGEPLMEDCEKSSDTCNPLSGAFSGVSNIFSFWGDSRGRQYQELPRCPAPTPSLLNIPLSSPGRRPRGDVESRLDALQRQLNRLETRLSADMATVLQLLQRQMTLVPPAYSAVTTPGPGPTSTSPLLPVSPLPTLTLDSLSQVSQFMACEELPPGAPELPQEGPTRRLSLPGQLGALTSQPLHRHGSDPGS
row,SMILES,"hERG current change (%, negative = inhibition) at 10uM [%]"
1,Cc1ccc(CN2CCN(CC(=O)N3CCC(C(N)=O)CC3)C2=O)cc1,5.43
2,CCC(C)(C)n1nnnc1C(c1ccc(C)cc1)N1CCCC1.Cl (stereo not shown),-11.7
3,CC1CCCN(c2nc(-c3cccnc3)nc3scc(-c4ccccc4)c23)C1 (stereo not shown),11.6
4,COc1ccc(S(=O)(=O)NCc2ccccn2)c(C)c1C,0.26
5,O=C(Nc1ccc(Cl)cc1F)c1cc(S(=O)(=O)N2CCCCC2)ccc1F,-0.146
6,COC(=O)CN1C(=O)C2(OCCCO2)c2ccccc21,-7.31
7,Br.c1ccc(-c2cc3n(c2)CCc2ccccc2-3)cc1,4.17
8,Cc1c(Cc2ccccc2)sc(NC(=O)/C=C/c2cccc3ccccc23)c1C(N)=O,20
9,Cc1ccc([N+](=O)[O-])cc1NC(=O)CSc1nnc(C)n1CC1CCCO1 (stereo not shown),-14.6
10,OCC1(Cc2ccccc2)CCCN(C2CCCC2)C1 (stereo not shown),-8.01
11,Cc1nn(Cc2ccc(Cl)cc2Cl)c(C)c1NC(=O)NC12CC3CC(CC(C3)C1)C2,7.38
12,CC(Sc1ccccc1)C(=O)N1CCN(S(=O)(=O)c2ccccc2)CC1 (stereo not shown),-8.83
13,CCCCn1nc(C(=O)Nc2c(C)n(C)n(-c3ccccc3)c2=O)c2ccccc2c1=O,-17.9
14,CC(=O)Nc1ccc(NC(=O)Cn2c(CC(=O)N3CCCC3)nc3ccccc32)cc1,9
15,COC(=O)/C=c1\sc2ncnn2c1=O,3.63
16,C#CCOCCOCCOCCNc1nc(N2CCN(C(=O)C(Cc3ccc(O)cc3)n3cc(C(N)C(C)CC)nn3)CC2)nc(N2CCN(C(=O)C(Cc3ccc(O)cc3)n3cc(C(N)C(C)CC)nn3)CC2)n1.Cl (stereo not shown),-13.3
17,COc1ccc(S(=O)(=O)Cc2ccc(C(=O)NCC(OC)OC)o2)cc1,17.4
18,O=C(NC1CCN(C(=S)NCc2ccco2)CC1)c1cccc(F)c1,-47.1
19,O=C(CO)N/N=C/c1ccccc1F,19.1
20,COc1cccc(CNC(=O)C2=Cc3cccc(OC)c3OC2)c1,4.36
21,CSc1ccccc1C(=O)C1CCCN(Cc2ccn[nH]2)C1 (stereo not shown),-8.34
22,CC1CCCCN1CCNC(=O)c1ccc2c(=O)n(Cc3ccc(Cl)cc3)c(=S)[nH]c2c1 (stereo not shown),-50.9

row,SMILES,"hERG current change (%, negative = inhibition) at 10uM [%]"
1,CCCCNc1c(-c2ccc(-c3ccc(C(C)=O)cc3)c(OC)c2)nc2cnccn12.O=C(O)C(F)(F)F,-52.3
2,Cn1c(CS(=O)Cc2c(Cl)cccc2Cl)nnc1SCc1c(Cl)cccc1Cl (stereo not shown),-45.1
3,CC(C)CN1CCC(=O)N([C@H](CSc2ccccc2)Cc2ccccc2)CC1,-67.9
4,Cc1ccc(NC2=C(Cl)C(=O)OC2OC(=O)c2ccc(C)cc2)cc1 (stereo not shown),-51.7
5,CCC(=O)N1CCc2cc(S(=O)(=O)CCC(=O)N3CCN(c4ccc(F)cc4)CC3)ccc21,-2.82
6,Cc1cc(C)nc(OC(C(=O)O)C(OCC(C)C)(c2ccccc2)c2ccccc2)n1 (stereo not shown),17.8
7,COc1ccc(CCNCC(O)COc2ccc(Cl)cc2)cc1OC.Cl (stereo not shown),-72.1
8,O=C(CSc1nc2[nH]ncc2c(=O)n1-c1ccc(Cl)c(Cl)c1)NCc1ccccc1Cl,-11.4
9,COc1ccc(C(=O)NCCSCc2ccccc2)cc1OC,-5.31
10,O=C(N/C(=C\c1ccc(Br)cc1)C(=O)N1CCOCC1)c1ccc([N+](=O)[O-])cc1,-75.5
11,COc1ccc(S(=O)(=O)N2CCC(C(=O)c3ccc4c(c3)OCCO4)CC2)cc1,-6.76
12,Cc1nn(-c2ccc(Cl)cc2)c2[nH]c(=O)c(CNCc3ccc4c(c3)OCO4)cc12,-70
13,CCOC(=O)c1cnc2ccc(C(=O)OC)cc2c1Nc1ccc(C(=O)O)cc1.Cl,5.66
14,COc1ccccc1C(=O)Nc1ccnn1C1CCN(Cc2ccc3nonc3c2)CC1,-72.1
15,CCc1csc(CCNC(=O)C2CCC(=O)N(CCc3cccc(F)c3)C2)n1 (stereo not shown),-13.4
16,CC(C)Cn1c(N)c(C(=O)COC(=O)CC23CC4CC(CC(C4)C2)C3)c(=O)n(C)c1=O,-16.2
17,COc1ccc(C(CC(=O)N2CCCC(C)C2)c2c(OC)cc(OC)c3c(-c4ccccc4)cc(=O)oc23)cc1 (stereo not shown),8.57
18,Cc1cc(CNC(=O)c2ccc(C)c([N+](=O)[O-])c2)c2ccccc2n1,8.05
19,CCN(C(=O)C1CCCN1S(=O)(=O)c1ccc2c(c1)n(C)c(=O)c(=O)n2C)c1ccccc1 (stereo not shown),-3.32
20,CCOCCCNCc1ccc(OCc2ccccc2Cl)cc1,-46.9
21,CCN1CCN(c2nc3c(c(=O)n(C)c(=O)n3C)n2CCSc2ncccn2)CC1,3.51
22,COc1ccc2c(C)cc(N3CCN(Cc4ccccc4)CC3)nc2c1,-29.6

row,SMILES,"hERG current change (%, negative = inhibition) at 10uM [%]"
1,CCOC(=O)N1CCN(C(=O)c2nc3ccccc3s2)CC1,-0.815
2,CSCC(=O)NC1CCCc2c1cnn2-c1ccc(C)c(C)c1 (stereo not shown),-28
3,O=[N+]([O-])c1ccc(N/N=C/c2cccc(O)c2O)c(S(=O)(=O)N2CCOCC2)c1,-5.8
4,CS(=O)(=O)Nc1ccc(C2=NN(S(C)(=O)=O)C(c3ccc4nccnc4c3)C2)cc1 (stereo not shown),-32.8
5,O=C(CN1CCOCC1)Nc1ccccc1Sc1ccccc1,-31.3
6,O=C(c1cc(-c2ccco2)nc2ccccc12)N1CCN(Cc2ccccc2)CC1,-42.8
7,S=C1NCCOCCNC(=S)NCCOCCOCCOCCN1,10.2
8,O=c1c2ccccc2c2ccccc2c(=O)n1CC1CCCO1 (stereo not shown),-14.4
9,CC(Oc1ccc(Cl)cc1)C(=O)NCCCn1ccnc1 (stereo not shown),-7.09
10,Cc1ccc(N2C(=O)CC(Sc3nc(-c4ccccc4)c4cc(Cl)ccc4n3)C2=O)c(C)c1 (stereo not shown),3.36
11,CN1CCN(CCC(C#N)(c2ccccc2)c2ccccc2)CC1.Cl,-62.9
12,CCOC(=O)C1CCN(Cc2ccc(C(=O)OC)cc2)CC1,-14.6
13,O=C(Nc1ccc(N2CCOCC2)c(Cl)c1)c1ccc(Br)o1,-31.9
14,Cc1ccc(S(=O)(=O)Oc2ccc(/C=N/N=C3/NC(=O)C(CC(=O)O)S3)cc2)cc1[N+](=O)[O-] (stereo not shown),24
15,Cc1ccc(S(=O)(=O)NNC(=O)c2cccs2)c(C)c1,14.4
16,O=C(Nc1ccccc1SCC1CSc2nc3ccccc3c(=O)n21)c1ccccc1 (stereo not shown),-67.7
17,CCC1(c2ccccc2)NC(=O)N(CC(=O)Nc2ccccc2C(=O)NC2CC2)C1=O (stereo not shown),-7.31
18,CC(=O)c1ccc(NC(=O)CSc2ccc3nnc(-c4cccnc4)n3n2)cc1,-28.8
19,Cc1cc2nnc(SCC(=O)Nc3cc(S(=O)(=O)N4CCOCC4)ccc3Cl)n2c2ccccc12,-20.5
20,Cc1cc(N2CCN(C(=O)c3ccco3)CC2)c2ccccc2n1,-71.8
21,CCOC(=O)CN1C(=O)COc2ccc(Cl)cc21,19.2
22,O=C(CCn1c(=S)oc2ccccc21)N1CCCCC1,-7.1

row,SMILES,"hERG current change (%, negative = inhibition) at 10uM [%]"
1,COc1ccc(CC(=O)NNC(=O)COc2ccc(Cl)cc2C)cc1S(=O)(=O)N1CCOCC1,-36.1
2,CC1CN(C(=O)CCC(=O)NCCCN2CCN(Cc3ccccc3)CC2)c2cc(Cl)ccc2O1 (stereo not shown),-76.1
3,Cc1ccc(NC(=S)N(CCCN2CCOCC2)Cc2ccccn2)cc1,-22.8
4,CC[C@H](C)/C=C(C)/C=C/C1=CC2=CC(=O)[C@]3(C)OC(=O)[C@@H](C(C)=O)[C@@H]3C2=CO1,4.65
5,CC(C)C(=O)NC(Nc1cccc2cccnc12)C(Cl)(Cl)Cl (stereo not shown),-17.8
6,O=C(CCn1cncn1)N1CCCC(N2CCN(c3cccc(C(F)(F)F)c3)CC2)C1 (stereo not shown),-35.8
7,OCCC1CN(Cc2nc3c(s2)CCCC3)CCN1CCc1ccccc1 (stereo not shown),-61.4
8,CCOc1ccc(NC(=O)CN2CCN(C(=O)C3CCCO3)CC2)cc1 (stereo not shown),-32.6
9,COc1ccc(NC(=S)N2CCN(Cc3cccc(F)c3)CC2)c(OC)c1,-6.36
10,O=C(c1ccco1)N1CCN(C(=O)c2cc3c(=O)oc4ccccc4c3s2)CC1,-62.9
11,CSc1ccccc1C(=O)NC1CCCN(c2ccc(C(F)(F)F)cn2)C1 (stereo not shown),-4.58
12,C=CCn1c(=O)c2ccccc2n2c(SCC(=O)Nc3sc(C)c(CC)c3C(=O)OCC)nnc12,6.96
13,CCCn1c(CN2CCCCC2CC)nc2c1c(=O)n(C)c(=O)n2C (stereo not shown),-5.14
14,COc1ccccc1-n1c(SCC(=O)NC2CCS(=O)(=O)C2)nc2cc([N+](=O)[O-])ccc21 (stereo not shown),-16.2
15,COc1cccc(-n2c(SCC(=O)NC(C)(C)C)nnc2-c2ccoc2C)c1,-64.5
16,O=C(OCc1ccc([N+](=O)[O-])cc1)C1CC(=O)N(c2ccccc2)C1 (stereo not shown),-69.1
17,CCc1ccc(NC(=O)COn2nnc3ccc(S(=O)(=O)N(C)C)cc32)cc1,-29.1
18,CC1(C)Cc2c(cnn2-c2ccc(F)cc2)C(NC(=O)CCC(F)(F)F)C1 (stereo not shown),-42.8
19,Cc1ccc(C(C(=O)NC(C)(C)C)N(C(=O)c2csnn2)c2ccccc2F)o1 (stereo not shown),-9.84
20,Cc1c(C#N)c2ncnc(N)c2n1-c1ccccc1,5.64
21,CN1CCN(C(=O)/C(=C/c2cn(S(=O)(=O)N(C)C)c3ccccc23)NC(=O)c2ccccc2Cl)CC1,20.2
22,CC(C)Oc1ccc(/C(O)=C2/C(=O)C(=O)N(CCN3CCOCC3)C2c2ccccc2)cc1 (stereo not shown),13.6
